# Values joined by “and” are separate entries in the source; they are usually repeats but may differ in a detail not shown here. Identical values can stand only once. A number with no mark means an inactive call. Results filed as inconclusive are left out. Active and inactive are the calls of the source.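 How the source made its calls, unless noted: active means compounds whose dose series gives a full or clear partial fitted curve of increased nuclear translocation; inconclusive means weak partial curve or effect only at the top dose; inactive means no dose-dependent translocation response.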
# Tests used:
# [1] = Stat Signaling Pathway (AID 446; active means well fitted curve in either direction with a large enough effect, not every such curve was filed as active;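 further: ME-180 cervical cancer cells given 40 pM IL-6 alongside compound; SIE-controlled beta-lactamase reporter measured as 460/530 nm FRET emission ratio; on the % scale 0 is the no-effect control and ±100 the full control effect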); conditions: ME-180 SIE beta-lactamase reporter, IL-6 stimulated, 5 h; at 17.2 µM (top of the series) unless noted
# How it was run: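 Emission at 460 and 530 nm (excitation 405 nm) reports SIE-controlled beta-lactamase in ME-180 cells. Cells received compound with 40 pM IL-6 for 5 hrs at 37 C; data scaled between 300 pM IL-6 and 125 nM JAK-inhibitor controls.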
# [2] = biological target: Glucocorticoid receptor (Homo sapiens) (UniProt P04150); test: GR-GFP Redistribution (AID 450); further: potency means the concentration at half of the fitted maximal effect
# Chain of Glucocorticoid receptor (Homo sapiens) (P04150 whole entry, looked up, the tested form may be a part): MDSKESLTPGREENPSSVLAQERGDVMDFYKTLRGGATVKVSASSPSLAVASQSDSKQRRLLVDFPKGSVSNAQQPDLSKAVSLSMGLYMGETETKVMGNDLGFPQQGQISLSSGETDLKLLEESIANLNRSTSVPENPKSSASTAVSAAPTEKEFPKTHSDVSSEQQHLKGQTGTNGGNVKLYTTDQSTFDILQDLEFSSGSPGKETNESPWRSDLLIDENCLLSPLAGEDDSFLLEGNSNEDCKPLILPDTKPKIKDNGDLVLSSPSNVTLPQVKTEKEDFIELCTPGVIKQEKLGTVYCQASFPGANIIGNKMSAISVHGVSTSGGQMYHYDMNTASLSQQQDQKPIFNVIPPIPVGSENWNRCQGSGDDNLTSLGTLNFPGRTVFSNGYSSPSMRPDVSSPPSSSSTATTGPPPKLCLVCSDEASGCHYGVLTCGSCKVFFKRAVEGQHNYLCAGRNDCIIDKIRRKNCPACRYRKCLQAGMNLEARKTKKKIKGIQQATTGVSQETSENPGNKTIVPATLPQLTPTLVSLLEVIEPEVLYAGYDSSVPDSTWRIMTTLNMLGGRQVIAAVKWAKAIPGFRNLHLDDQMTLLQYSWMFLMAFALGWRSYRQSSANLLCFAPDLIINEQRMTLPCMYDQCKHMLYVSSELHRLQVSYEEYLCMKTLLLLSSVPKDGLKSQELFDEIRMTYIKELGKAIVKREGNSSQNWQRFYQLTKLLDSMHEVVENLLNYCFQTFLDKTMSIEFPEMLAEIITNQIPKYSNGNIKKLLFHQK
# [3] = qHTS Assay for Identification of Small Molecule Agonists for Hypoxia Response Element Signaling Pathway (AID 914; active means well fitted activation curve with a large enough effect in the signal ratio, with a control signal flat, not every such curve was filed as active; the % refers to the signal ratio; further: potency means the concentration at half of the fitted maximal effect); conditions: ME-180 HRE-bla reporter, beta-lactamase ratio, CoCl2, 17 h; activation: hits give high values
# How it was run: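 Cells were plated overnight, pin-dosed with compound in a titration series, co-stimulated with EC50 CoCl2 and incubated 17 hours at 37 degrees Celsius. CCF4 substrate was then loaded, and AC50 values came from the 460nm/530nm ratio.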
# [4] = biological target: Glucocorticoid receptor (Homo sapiens) (UniProt P04150); test: GR-EFC Redistribution (AID 451; calls by dose curve; further: potency means the concentration at half of the fitted maximal effect); conditions: CHO-K1 GR-EFC translocation, beta-gal luminescence, 2 h
# How it was run: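 CHO-K1 cells expressing nuclear EA and GR-ED fragments of b-gal; compounds titrated up to 46 uM final, 2 h at 37 C. GR nuclear translocation read as complemented b-gal luminescence after 1 h RT detection.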
# [5] = biological target: Mitogen-activated protein kinase 10 (Mus musculus) (UniProt Q61831); test: JNK3 AlphaScreen Assay (AID 530; active means well fitted curve in either direction with a large enough effect, not every such curve was filed as active;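 further: kinase came from lysate of stimulated human HepG2 cells; signal reports phosphorylation of biotinylated GST-cJun 1-79 at Ser73 with 10 µM ATP; on the % scale 0 is the no-effect control and ±100 the full control effect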)
# How it was run: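 Activity was read by AlphaScreen after JNK3-containing HepG2 lysate (cytokine pre-activated) phosphorylated biotinylated GST-cJun with 10 uM ATP at room temperature. Phospho-Ser73 cJun antibody with Protein-A acceptor beads provided detection.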
# [6] = biological target: 3',5'-cyclic-AMP phosphodiesterase 4B (Homo sapiens) (UniProt Q07343); test: qHTS Assay for Inhibitors of PDE-IV (AID 607; active means well fitted activation curve with a large enough effect in the main read-out, with a control signal flat, not every such curve was filed as active; further: % of control where 0% means no effect)
# Chain of 3',5'-cyclic-AMP phosphodiesterase 4B (Homo sapiens) (Q07343 whole entry, looked up): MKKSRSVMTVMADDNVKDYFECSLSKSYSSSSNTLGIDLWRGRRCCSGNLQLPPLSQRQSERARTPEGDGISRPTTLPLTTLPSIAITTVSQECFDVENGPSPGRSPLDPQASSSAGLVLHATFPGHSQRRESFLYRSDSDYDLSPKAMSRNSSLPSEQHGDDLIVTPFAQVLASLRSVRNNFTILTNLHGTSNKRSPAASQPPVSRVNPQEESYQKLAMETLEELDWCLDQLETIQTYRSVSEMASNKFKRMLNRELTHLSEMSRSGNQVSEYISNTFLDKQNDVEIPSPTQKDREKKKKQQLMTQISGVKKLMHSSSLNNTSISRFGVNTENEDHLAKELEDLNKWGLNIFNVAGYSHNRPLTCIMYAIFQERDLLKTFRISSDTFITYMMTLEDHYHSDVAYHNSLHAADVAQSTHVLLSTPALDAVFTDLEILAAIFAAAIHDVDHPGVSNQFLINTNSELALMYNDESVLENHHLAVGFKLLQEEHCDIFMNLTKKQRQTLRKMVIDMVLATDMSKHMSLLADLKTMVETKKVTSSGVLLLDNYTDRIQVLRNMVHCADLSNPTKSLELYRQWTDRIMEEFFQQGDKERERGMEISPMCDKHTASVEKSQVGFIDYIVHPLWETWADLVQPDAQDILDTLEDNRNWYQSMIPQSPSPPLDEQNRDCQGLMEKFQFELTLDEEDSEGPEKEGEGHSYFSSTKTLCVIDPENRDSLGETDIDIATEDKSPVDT
# How it was run: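 The readout is membrane depolarisation from a cAMP-sensing CNG channel, detected with a potential dye at ex 535/em 590. Cells were HEK293-derived (endogenous PDE-IV) at 1000 cells/well, titrated up to 22.9 uM final.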
# [7] = biological target: Guanine nucleotide-binding protein G(i) subunit alpha-1 (Homo sapiens) (UniProt P63096); test: qHTS Assay for Inhibitors of RGS12 GoLoco Motif Activity (Green Fluorophore) (AID 879; active means well fitted curve in the direction sought with a large enough effect; an effect the other way counts as inactive or inconclusive;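 further: 0% = labeled peptide with Gαi1 and full inhibition = labeled peptide alone without protein; negative values mean loss of peptide binding seen as reduced polarization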)
# Chain of Guanine nucleotide-binding protein G(i) subunit alpha-1 (Homo sapiens) (P63096 whole entry, looked up): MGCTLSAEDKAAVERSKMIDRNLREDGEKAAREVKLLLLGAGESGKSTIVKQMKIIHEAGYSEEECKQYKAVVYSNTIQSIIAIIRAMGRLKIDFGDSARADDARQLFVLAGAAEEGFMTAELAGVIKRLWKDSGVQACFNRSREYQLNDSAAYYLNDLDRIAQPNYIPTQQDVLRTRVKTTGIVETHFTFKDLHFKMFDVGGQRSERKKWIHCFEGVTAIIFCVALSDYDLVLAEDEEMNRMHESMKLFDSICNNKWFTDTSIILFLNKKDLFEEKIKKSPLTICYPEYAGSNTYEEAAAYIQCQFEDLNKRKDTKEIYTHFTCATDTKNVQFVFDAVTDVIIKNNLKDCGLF
# How it was run: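 A drop in FITC polarization marked displacement of the FITC-tagged RGS12 GoLoco peptide (10 nM) from Gαi1 (50 nM). Compounds were incubated 10 min at room temperature in Tris pH 7.5 buffer containing 150 mM NaCl, 0.1 mM GDP and 0.05% NP40; unlabeled peptide titration served as control.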
# [8] = qHTS Assay for Identification of Small Molecule Antagonists for Thrombopoietin (TPO) Signaling Pathway (AID 918; active means well fitted curve in the direction sought with a large enough effect; an effect the other way counts as inactive or inconclusive; further: potency means the concentration at half of the fitted maximal effect; nearly all actives have a fitted effect of over 60% in size); conditions: TPO-dependent cell signaling reporter, antagonist mode
# How it was run: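 Inhibitors of TPO signaling are sought by stimulating IL-3-starved murine Ba/F3 cells (human TPO receptor, Glycoprotein IIb-driven luciferase) with TPO at its EC50 of 26 pM alongside compound. After 24 hrs at 37 C, reporter luminescence is measured.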
# [9] = biological target: Pyruvate kinase (Leishmania mexicana) (UniProt Q27686); test: qHTS Validation Assay for Inhibitors of Leishmania Mexicana Pyruvate Kinase (AID 945; active means well fitted curve in the direction sought with a large enough effect; an effect the other way counts as inactive or inconclusive;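 further: 0% = DMSO only neutral control wells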)
# Chain of Pyruvate kinase (Leishmania mexicana) (Q27686 2-499 E452W): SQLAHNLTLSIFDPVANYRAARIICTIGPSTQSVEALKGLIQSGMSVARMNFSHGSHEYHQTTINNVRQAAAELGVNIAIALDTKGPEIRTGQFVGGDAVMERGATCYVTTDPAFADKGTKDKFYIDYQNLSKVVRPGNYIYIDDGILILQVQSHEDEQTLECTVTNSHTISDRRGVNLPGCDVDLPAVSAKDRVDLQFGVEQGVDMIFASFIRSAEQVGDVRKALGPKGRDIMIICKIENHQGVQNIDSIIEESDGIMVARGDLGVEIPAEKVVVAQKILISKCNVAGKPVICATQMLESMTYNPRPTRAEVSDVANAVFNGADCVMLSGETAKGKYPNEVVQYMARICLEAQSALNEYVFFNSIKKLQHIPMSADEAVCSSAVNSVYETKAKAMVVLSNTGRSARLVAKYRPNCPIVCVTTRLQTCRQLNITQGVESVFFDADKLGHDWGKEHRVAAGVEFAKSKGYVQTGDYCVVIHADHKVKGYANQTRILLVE
# How it was run: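 The enzyme is a highly purified E451W mutant of LmPYK used at 0.2 nM. It converts 0.5 mM PEP and 0.1 mM ADP over 1 h at room temperature; product ATP is quantified by luciferase luminescence relative to DMSO controls.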
# [10] = biological target: Pyruvate kinase PKM (Homo sapiens) (UniProt P14618); test: qHTS Assay for Activators of Human Muscle Pyruvate Kinase (AID 954; active means well fitted curve in the direction sought with a large enough effect, not every such curve was filed as active;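 further: 0% = uninhibited enzyme and -100% = no enzyme or full thiadiazolimine inhibition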)
# Chain of Pyruvate kinase PKM (Homo sapiens) (P14618 whole entry, looked up): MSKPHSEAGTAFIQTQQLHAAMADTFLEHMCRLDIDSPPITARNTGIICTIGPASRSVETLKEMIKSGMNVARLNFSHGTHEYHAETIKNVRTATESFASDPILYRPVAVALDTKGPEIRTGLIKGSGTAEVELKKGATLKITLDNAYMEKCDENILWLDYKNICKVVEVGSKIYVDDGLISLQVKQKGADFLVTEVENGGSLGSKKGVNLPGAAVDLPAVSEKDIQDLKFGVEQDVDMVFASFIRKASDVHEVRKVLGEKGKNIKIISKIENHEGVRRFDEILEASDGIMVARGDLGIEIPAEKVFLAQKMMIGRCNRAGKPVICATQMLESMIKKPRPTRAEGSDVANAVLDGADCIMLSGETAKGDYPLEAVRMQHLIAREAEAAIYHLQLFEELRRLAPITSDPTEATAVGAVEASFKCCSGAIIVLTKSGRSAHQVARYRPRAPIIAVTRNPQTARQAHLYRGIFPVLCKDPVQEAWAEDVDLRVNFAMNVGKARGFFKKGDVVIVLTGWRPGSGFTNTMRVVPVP
# How it was run: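 PKM2, human, >95% pure, 0.1 nM; PEP 0.5 mM (Km), ADP 0.1 mM; 50 mM imidazole pH 7.2, 50 mM KCl, 0.01% Tween 20, 0.05% BSA; 1 h RT; luciferase luminescence readout.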
# [11] = biological target: Alpha-galactosidase A (Homo sapiens) (UniProt P06280); test: Counterscreen for Glucocerebrosidase Inhibitors: qHTS Assay for Human alpha-Galactosidase at pH 4.5 (AID 992; active means well fitted curve in the direction sought with a large enough effect; an effect the other way counts as inactive or inconclusive; further: 0% is about no effect)
# Chain of Alpha-galactosidase A (Homo sapiens) (P06280 whole entry, looked up): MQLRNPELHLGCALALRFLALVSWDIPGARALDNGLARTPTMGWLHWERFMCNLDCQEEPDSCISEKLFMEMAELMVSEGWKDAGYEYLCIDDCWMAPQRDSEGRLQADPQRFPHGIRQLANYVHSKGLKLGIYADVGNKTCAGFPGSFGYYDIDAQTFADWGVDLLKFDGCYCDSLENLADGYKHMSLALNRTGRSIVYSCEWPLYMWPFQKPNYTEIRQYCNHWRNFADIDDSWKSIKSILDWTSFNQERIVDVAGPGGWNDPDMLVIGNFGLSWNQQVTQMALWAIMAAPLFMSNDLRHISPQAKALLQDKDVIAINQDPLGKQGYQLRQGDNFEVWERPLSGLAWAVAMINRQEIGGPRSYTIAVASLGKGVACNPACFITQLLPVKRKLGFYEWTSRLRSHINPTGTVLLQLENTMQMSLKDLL
# How it was run: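 Fluorogenic 4-MU alpha-D-galactoside (80 uM) hydrolysis, 2 nM enzyme, pH 4.5 citrate buffer + 0.005% Tween-20; 20 min RT; NaOH/glycine pH 10 stop; Ex365/Em440. Compounds titrated 0.7 nM–77 uM; Hill-equation AC50.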
# [12] = biological target: alpha-glucosidase (Oryza sativa, rice) (UniProt Q653V4); test: Counterscreen for Glucocerebrosidase Inhibitors: qHTS Assay for Rice alpha-Glucosidase at pH 5.0 (AID 997; active means well fitted curve in the direction sought with a large enough effect; an effect the other way counts as inactive or inconclusive;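 further: 0% = full activity with enzyme and -100% = basal without enzyme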)
# How it was run: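 Endpoint fluorogenic assay at pH 5.0: compounds (0.7 nM to 77 uM) titrated against 4 nM rice enzyme and 400 uM 4-MU-alpha-glucoside for 20 min at room temperature; NaOH/glycine stop, read ex 365/em 440 nm, Hill-fitted AC50.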
# [13] = qHTS Assay for Identification of Small Molecule Antagonists for NFkB Signaling Pathway (AID 895; active means well fitted inhibition curve with a large enough effect in the signal ratio, with a control signal flat, not every such curve was filed as active; the % refers to the signal ratio; further: potency means the concentration at half of the fitted maximal effect)
# How it was run: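 ME-180 NFkB-bla cells (beta-lactamase under NFkB response element), plated overnight, treated with compound then 10 pM TNF alpha (about EC50) for 5 hrs at 37 C. LiveBLAzer FRET read at 460/530 nm emission, 405 nm excitation.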
# [14] = biological target: Muscarinic acetylcholine receptor M1 (Rattus norvegicus) (UniProt P08482); test: qHTS Assay for Antagonists of Acetylcholine Muscarinic M1 Receptor: Kinetic Measurement of Intracellular Calcium Response (AID 943; active means well fitted curve in the direction sought with a large enough effect; an effect the other way counts as inactive or inconclusive;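 further: Fluo-4 calcium signal as peak divided by basal fluorescence over 4 min; nearly all actives have a fitted effect of over 75% in size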)
# Chain of Muscarinic acetylcholine receptor M1 (Rattus norvegicus) (P08482 whole entry, looked up): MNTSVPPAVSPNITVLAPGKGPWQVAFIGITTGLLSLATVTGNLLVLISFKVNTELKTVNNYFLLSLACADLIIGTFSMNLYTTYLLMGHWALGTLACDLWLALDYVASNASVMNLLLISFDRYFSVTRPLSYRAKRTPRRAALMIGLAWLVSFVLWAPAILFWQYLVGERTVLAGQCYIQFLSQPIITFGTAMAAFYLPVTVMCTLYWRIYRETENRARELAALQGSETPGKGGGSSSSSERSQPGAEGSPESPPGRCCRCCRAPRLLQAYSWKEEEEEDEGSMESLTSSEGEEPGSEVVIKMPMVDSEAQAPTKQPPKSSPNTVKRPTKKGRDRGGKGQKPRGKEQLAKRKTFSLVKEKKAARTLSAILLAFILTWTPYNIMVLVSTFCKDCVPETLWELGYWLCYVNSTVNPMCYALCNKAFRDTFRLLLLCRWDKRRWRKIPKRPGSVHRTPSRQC
# How it was run: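 Antagonism is measured as inhibition of the carbachol-evoked calcium rise in CHO cells transfected with rat M1. Cells are dye-loaded, exposed to compound for 10 min, then stimulated with 100 nM carbachol (EC80).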
smiles,measurement,setting,value
N#Cc1ccc(-c2ccco2)nc1SCC(=O)c1ccc(Cl)cc1,"activity, negative = inhibition",[1],-9.2%
same,Potency,[2],> 20.6 µM
N#Cc1nc(COc2ccc(Br)cc2)oc1N1CCCC1,"activity, negative = inhibition",[1],3.52%
same,Potency,[2],> 20.6 µM
Cc1cccc(C)c1OCC(=O)Nc1cccc(-c2nnc(-c3ccccc3)o2)c1,"activity, negative = inhibition",[1],-9.86%
same,Potency,[2],> 20.6 µM
CCOc1ccc(/C(O)=C2/C(=O)C(=O)N(c3cc(C)on3)C2c2ccc(C(=O)OC)cc2)cc1 (configuration not stated),"activity, negative = inhibition",[1],-18.4%
same,Potency,[2],> 20.6 µM
Fc1ccc2[nH]c3c(N4CCN(c5ccccc5)CC4)ncnc3c2c1,"activity, negative = inhibition",[1],-93.2% (active)
same,Potency,[2],> 20.6 µM
CC(NC(=O)CSc1nc2c(cc1C#N)CN(C)CC2)c1ccccc1 (configuration not stated),"activity, negative = inhibition",[1],-4.3%
same,Potency,[2],> 20.6 µM
CC1(C)CC(=O)C2=C(C1)Oc1nc3ccccc3cc1C2C(C#N)C#N (configuration not stated),"activity, negative = inhibition",[1],-93% (active)
same,Potency,[2],> 20.6 µM
N#CC1=C(SCC(=O)c2ccccc2)NC2=C(C(=O)CCC2)C1c1ccco1 (configuration not stated),"activity, negative = inhibition",[1],-23.9%
same,Potency,[2],> 20.6 µM
same,Potency,[3],10 µM (active)
Fc1ccccc1-c1nc(N2CCCCC2)c2ccccc2n1,"activity, negative = inhibition",[1],-21.5%
same,Potency,[2],> 20.6 µM
CCOC(=O)C1CCN(c2nc3ccccc3nc2C(C#N)C(=O)NCCc2ccccc2)CC1 (configuration not stated),"activity, negative = inhibition",[1],-24.6%
same,Potency,[2],> 20.6 µM
N#CCSc1nc2c(c(=O)n1Cc1ccco1)C1(CCCC1)Cc1ccccc1-2,"activity, negative = inhibition",[1],-1.5%
same,Potency,[2],> 20.6 µM
CN(CCCCCNC(=O)/C=N/O)Cc1ccccc1,"activity, negative = inhibition",[1],9.45%
same,Potency,[2],> 20.6 µM
COC(=O)CC1=C(C(=O)OC)C(c2ccncc2)C(C#N)=C(N)O1 (configuration not stated),"activity, negative = inhibition",[1],0.288%
same,Potency,[2],> 20.6 µM
CCCc1nn(C)c2c1C(c1cccnc1)C(C#N)=C(N)O2 (configuration not stated),"activity, negative = inhibition",[1],4.95%
same,Potency,[2],> 20.6 µM
CCN(CC)c1ccc2c(C)c(-c3ccc(N)cc3)c(=O)oc2c1,"activity, negative = inhibition",[1],14.8%
same,Potency,[2],> 20.6 µM
CCCCc1ccc(NC(=O)CSC2=C(C#N)C(c3ccco3)C3=C(CCCC3=O)N2)cc1 (configuration not stated),"activity, negative = inhibition",[1],-23.6%
same,Potency,[2],> 20.6 µM
CSc1ccc2c(c1)N(CC[C@H]1CCCCN1C)c1ccccc1S2,"activity, negative = inhibition",[1],-7.21%
same,Potency,[2],> 46 µM and > 20.6 µM
same,Potency,[4],> 46 µM and > 20.6 µM
same,Potency,[5],inactive
same,Potency,[6],inactive
same,outcome,[7],inactive
same,Potency,[8],12.6 µM (active)
same,Potency,[9],inactive
same,outcome,[10],inactive
same,outcome,[11],inactive
same,outcome,[12],inactive
COC(=O)c1ccc(Cn2cnc3c(sc4nc(N5CCOCC5)c5c(c43)CCCC5)c2=O)o1,"activity, negative = inhibition",[1],-11.4%
same,Potency,[2],> 20.6 µM
Cc1cc(N2C(=O)C(=O)/C(=C(/O)c3ccc(F)cc3)C2c2ccc(F)cc2)no1 (configuration not stated),"activity, negative = inhibition",[1],-24.4%
same,Potency,[2],> 20.6 µM
N#C[C@@H](Cc1ccc(O)c(O)c1)C(=O)N1CCc2ccccc21,"activity, negative = inhibition",[1],26% [at 38 µM]
same,Potency,[2],> 46 µM
same,Potency,[4],> 46 µM
same,Potency,[6],inactive
same,outcome,[7],inactive
same,Potency,[13],10 µM (active)
same,Potency,[14],inactive
same,Potency,[9],inactive
same,outcome,[10],inactive
same,outcome,[11],inactive
same,outcome,[12],inactive
COc1cccc(-c2nnc3sc(C4CCCCC4)nn23)c1,"activity, negative = inhibition",[1],-91.1% (active)
same,Potency,[2],> 20.6 µM
COC(=O)c1[nH]c2cc(OC)ccc2c1NC(=O)CN1CCN(c2cccc(C)c2)C(C)C1 (configuration not stated),"activity, negative = inhibition",[1],-21.4%
same,Potency,[2],> 20.6 µM
Cn1c(NCC(O)c2ccccc2)nc2c1c(=O)n(Cc1ccc(Cl)cc1)c(=O)n2C (configuration not stated),"activity, negative = inhibition",[1],-24.9%
same,Potency,[2],> 20.6 µM
COc1cccc(-c2nc(NC(C)(C)C)c3ccccc3n2)c1O,"activity, negative = inhibition",[1],-74.9% (active)
same,Potency,[2],> 20.6 µM
Clc1ccccc1CN(Cc1ccccc1)c1ncnc2nc[nH]c12,"activity, negative = inhibition",[1],-10.3%
same,Potency,[2],> 20.6 µM
C=CCc1cccc(CNc2nc3ccccc3n2C(C)C)c1O,"activity, negative = inhibition",[1],-22.2%
same,Potency,[2],> 20.6 µM
Cn1c(NCc2ccccc2)nc2c1c(=O)n(Cc1ccc(Br)cc1)c(=O)n2C,Potency,[2],> 20.6 µM
COc1cccc(C(=O)Nc2ccc(-c3nnc(-c4ccco4)o3)cc2)c1,Potency,[2],> 20.6 µM
CCCCSc1nc(N)c(C#N)c(-c2cccs2)c1C#N,Potency,[2],> 20.6 µM
N#C/C(=C\N1CCN(Cc2ccc3c(c2)OCO3)CC1)c1nc2ccccc2s1,Potency,[2],> 20.6 µM
COc1cccc(-c2nc(NC(C)C)c3ccccc3n2)c1O,Potency,[2],> 20.6 µM
N#CC(C(=O)NC1CC1)c1nc2ccccc2nc1N1CCN(C/C=C/c2ccccc2)CC1 (configuration not stated),Potency,[2],> 20.6 µM
Cc1ccc(S(=O)(=O)N2CCN(c3nc(C(C)C)c4c(c3C#N)CC(C)(C)OC4)CC2)cc1,Potency,[2],> 20.6 µM
COc1ccccc1N=Cc1nc(-c2ccccc2)oc1OC(C)=O,Potency,[2],> 20.6 µM
Cc1ccc(C2C3CN(C(C)C)CC=C3C(C#N)=C(N)C2(C#N)C#N)cc1 (configuration not stated),Potency,[2],> 20.6 µM
CCc1cc2c(=O)c(-c3nc4ccccc4[nH]3)coc2cc1OC(=O)N1CCOCC1,Potency,[2],> 20.6 µM
COc1ccc(CNc2oc(COc3ccccc3Cl)nc2C#N)cc1,Potency,[2],> 20.6 µM
CSc1nc(N)nc(SCC(=O)C23CC4CC(CC(C4)C2)C3)c1C#N,Potency,[2],> 20.6 µM
O=C(Nc1ccc(N2CCN(C(=O)c3ccccc3)CC2)c(Cl)c1)c1ccc(Br)o1,Potency,[2],> 20.6 µM
Cc1csc(NC(=O)CSc2nsc(SCC(=O)Nc3nc(C)cs3)c2C#N)n1,Potency,[2],> 20.6 µM
COc1ccc2[nH]c3c(N4CCN(Cc5ccc6c(c5)OCO6)CC4)ncnc3c2c1,Potency,[2],> 20.6 µM
Cc1ccc(-n2ncc3c(N4CCN(c5ccccc5)CC4)ncnc32)c(C)c1,Potency,[2],> 20.6 µM
O=C1CC(N(O)C2CC(=O)N(Cc3ccccc3)C2=O)C(=O)N1Cc1ccccc1 (configuration not stated),Potency,[2],> 20.6 µM
COc1ccc(C(=O)c2sc(NC(C)C)nc2N)cc1OC,Potency,[2],> 20.6 µM
N#CC1=C(N)NC(SCc2ccc(Cl)cc2)=C(C#N)C12CCCCC2,Potency,[2],> 20.6 µM
Nc1nonc1C(=O)NCCN=Cc1cc(Cc2ccccc2)cc(Br)c1O,Potency,[2],> 20.6 µM
COc1ccc(-c2nn(C)c(=O)c3ccccc23)cc1NS(C)(=O)=O,Potency,[2],> 20.6 µM

# Source: PubChem BioAssay (NCATS)
